This is a sample that favours compounds with a hit; in the whole collection about 8.5% have one here.
JMJD2E inh = qHTS Assay for Inhibitors of Human Jumonji Domain Containing 2E (JMJD2E); Lysine-specific demethylase 4E (Homo sapiens), B2RXH2; JMJD2E catalytic domain, FDH-coupled NADH fluorescence (FDH is formaldehyde dehydrogenase); Potency, µM (series often up to 57.1 µM), inactives show at the highest dose activity change, negative = inhibition, hits mostly inhibitors; 1.6% of 230,000 active; AID 2147, 2009; active means well fitted inhibition curve with a large enough effect, not every such curve was filed as active; inconclusive means small, poorly fitted or top-dose-only effect, or another doubt; inactive means no such curve, though single readings can be large or run the other way;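 further: potency means the concentration at half of the fitted maximal effect; 0% = wells with enzyme and -100% = buffer wells without enzyme; nearly all actives have a fitted effect of over 50% in size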
Target sequence (B2RXH2 1-337 limits assumed): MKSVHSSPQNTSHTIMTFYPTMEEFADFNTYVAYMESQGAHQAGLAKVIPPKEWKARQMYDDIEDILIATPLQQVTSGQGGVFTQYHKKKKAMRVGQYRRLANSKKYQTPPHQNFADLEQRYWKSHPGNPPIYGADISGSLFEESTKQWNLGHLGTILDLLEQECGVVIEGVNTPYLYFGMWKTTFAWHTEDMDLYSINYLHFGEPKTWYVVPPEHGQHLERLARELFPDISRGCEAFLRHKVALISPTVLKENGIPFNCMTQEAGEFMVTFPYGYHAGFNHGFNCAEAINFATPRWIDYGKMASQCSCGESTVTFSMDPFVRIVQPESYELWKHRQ
Sfp PPTase inh = qHTS Assay for Inhibitors of Bacillus subtilis Sfp phosphopantetheinyl transferase (PPTase) | 4'-phosphopantetheinyl transferase ffp (Bacillus subtilis), Q9F4F7 | Biochemical Sfp PPTase activity, qHTS | Potency, µM, inactives show largest response in the series, negative = inhibition, actives largely listed as inhibitors | 3.5% of 310,000 active;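 further: the enzyme is Sfp with the accession as filed and its product quenches rhodamine fluorescence; potency means the concentration at half of the fitted maximal effect; 0% = enzyme reaction without inhibitor and -100% = no enzyme wells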
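With Hepes-Na pH 7.6 buffer containing 10 mM MgCl2, Sfp (15 nM) modified BHQ-2-YbbR (12.5 uM) using rhodamine-CoA (5 uM). Two reads 30 minutes apart at 525/598 nm yielded each well's rate.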
ALDH1A1 inh = qHTS Assay for Inhibitors of Aldehyde Dehydrogenase 1 (ALDH1A1); Aldehyde dehydrogenase 1A1 (Homo sapiens), P00352; Purified ALDH1A1, NADH fluorescence, propionaldehyde substrate; Potency, µM (highest dose often 75.3 µM), inactives show at the highest dose activity, negative = inhibition, hits mostly inhibitors; 7.3% of 220,000 active; AID 1030, 2008; active means well fitted inhibition curve with a large enough effect, not every such curve was filed as active; inconclusive means small, poorly fitted or top-dose-only effect, or another doubt; inactive means no such curve, though single readings can be large or run the other way;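 further: potency means the concentration at half of the fitted maximal effect; plate controls were no enzyme wells and a reference inhibitor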
GoLoco inh red = qHTS Assay for Inhibitors of RGS12 GoLoco Motif Activity (Red Fluorophore) | Potency, µM (top dose mostly 61.6 µM), inactives show top-dose activity, negative = inhibition, actives largely listed as inhibitors | Gai1:RGS12 GoLoco peptide FP, rhodamine, 10 min | Guanine nucleotide-binding protein G(i) subunit alpha-1 (Homo sapiens), P63096 | 0.44% of 230,000 active | AID 880, 2007; active means well fitted inhibition curve with a large enough effect, not every such curve was filed as active; inactive means no such curve, though single readings can be large or run the other way; further: potency means the concentration at half of the fitted maximal effect; nearly all actives have a fitted effect of over 30% in size
Target sequence (P63096 whole entry, looked up): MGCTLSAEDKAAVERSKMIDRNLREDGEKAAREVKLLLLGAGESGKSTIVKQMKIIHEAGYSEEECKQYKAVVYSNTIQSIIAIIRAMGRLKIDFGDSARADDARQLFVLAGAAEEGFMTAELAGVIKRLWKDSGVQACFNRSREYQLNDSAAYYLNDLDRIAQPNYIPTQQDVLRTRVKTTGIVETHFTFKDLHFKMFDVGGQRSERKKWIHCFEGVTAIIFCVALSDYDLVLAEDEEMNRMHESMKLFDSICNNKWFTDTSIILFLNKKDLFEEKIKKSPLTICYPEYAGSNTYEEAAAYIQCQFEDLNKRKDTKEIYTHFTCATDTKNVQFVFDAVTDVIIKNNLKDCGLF
NPSR antagonist = qHTS Assay for Antagonists of the Neuropeptide S Receptor: cAMP Signal Transduction; Q6W5P4; CHO-NPSR cells, cAMP TR-FRET, antagonist mode; Potency, µM (series often up to 38.3 µM), inactives show at the highest dose activity change, negative = inhibition, most hits filed as inhibitors; 1% of 220,000 active; AID 1461, 2008; further: potency means the concentration at half of the fitted maximal effect; nearly all actives have a fitted effect of over 50% in size
Coupling enz = qHTS Assay for Inhibitors of Fructose-1,6-bisphosphate Aldolase from Giardia Lamblia: Coupling assay counterscreen | coupling enzyme system counterscreen, AmpLite Red fluorescence | activity change, negative = inhibition, % at 58.2 µM, hits read low | 0.67% of 290,000 active; in the data active means activity change below about -30%
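First, compound is pin-transferred into glyceraldehyde-3-phosphate coupling-enzyme reagent at 57.5 uM final and held 10 min at RT. Next, substrate, coupling system and AmpLite Red are added. After 20 min RT, fluorescence (525/598 nm) is read.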
* hit, by the source's call; ? = inconclusive; · = no result given; ! = not confirmed by another sample; [ ] = dose if it differs, or a comment. Unless noted, the call rests on the fitted dose curve; in most records, active means well fitted curve in the direction sought with a large enough effect; inconclusive means small, poorly fitted or top-dose-only effect, or another doubt; inactive means no such curve, though single readings can be large; an effect the other way counts as inactive or inconclusive. Unless noted, on the % scale 0 is the no-effect control and ±100 the full control effect.

SMILES	JMJD2E inh	Sfp PPTase inh	ALDH1A1 inh	GoLoco inh red	NPSR antagonist	Coupling enz
CCN(CC)CCOC(=O)C(Cc1cccc2ccccc12)CC1CCCO1 (configuration not stated)	22.4µM*	-23.7%	-2.9%	1.8%	·	0.7
O=C(c1cccs1)N1N=C(c2ccc(O)cc2)CC1c1ccccc1 (configuration not stated)	-8.9%	17.8µM*	14.9%	8.6%	-51.3%	0.2
Cc1cccc(C)c1N1CC(=O)N(c2c(C)cccc2C)CC1=O	-5.6%	16.7%	6.0%	0.7%	4.6%[46.1 µM]	-0.3
CCCOc1ccc(C(=O)N2CCN(Cc3ccc4c(c3)OCO4)CC2)cc1	·	14.4%	·	·	·	0.7
CC(=O)N1CCc2cc(C(=O)CN3CCN(c4ccccn4)CC3)ccc21	8.8%	50.1µM*	·	-4.1%	18.6%	-2.6
Cc1ccc2nc(NC(=S)NC(=O)c3ccc(OC(C)C)cc3)sc2c1	3.2%	-92.9%	18.9µM*	-24.3%	?	3.0
CCC(c1nnnn1C(C)(C)C)N(Cc1ccco1)Cc1cc2cccc(C)c2[nH]c1=O (configuration not stated)	-2.9%	56.2µM*	?	-0.2%	?	-8.9
CCOC(=O)C1=C(C)N=c2s/c(=C\c3cc(OC)c(OC)c(OC)c3)c(=O)n2C1/C=C/c1ccccc1 (configuration not stated)	14.5%	5.1%	-9.0%	16.9%	-6.0%	1.5
CCOC(=O)C1=C(C)Nc2ccccc2N=C1NC(=O)C(c1ccccc1)c1ccccc1	12.1%	7.2%	0.141µM*	11.2%	-53.7%	-0.5
CC(C)N1CCN(Cc2ccc(Sc3nncn3C)o2)CC1CCO (configuration not stated)	7.2%	20.6%	·	-0.6%	10.1%	2.6
Cc1ccccc1C(=O)N1CCN(c2ncnc3c2cnn3-c2ccccc2)CC1	-5.2%	6.6%	7.94µM*	5.4%	-9.9%[46.1 µM]	0.4
CC(=O)O[C@]1(C(C)=O)CC[C@H]2[C@@H]3C[C@H](C)C4=CC(=O)CC[C@]4(C)[C@H]3CC[C@@]21C	7.7%	-13.8%	31.6µM*!	17.9%	2.51µM*	2.4
COc1ccc2[nH]c(C)c(CN3CCCCC3)c(=O)c2c1	?	15.5%	?	0.5%	-6.8%[46.1 µM]	1.5
CC(=O)N1N=C(c2ccc(Cl)cc2)CC1c1ccco1 (configuration not stated)	3.4%	?	·	-3.1%	-54.4%	3.7
O=C1CCN(S(=O)(=O)c2ccccc2)CCN1CCOCc1ccc(Cl)cc1	21.9%	-5.9%	·	2.1%	22.0%	7.0
COc1ccccc1C(C[N+](=O)[O-])c1c(N)n(C)c(=O)n(C)c1=O (configuration not stated)	-1.9%	6.2%	·	-3.4%	10µM*	2.6
Cc1ccccc1C(=O)N1CCC(C(=O)N2CCN(S(=O)(=O)c3ccccc3F)CC2)CC1	10.5%	4.6%	?	-3.6%	7.4%	0.6
Oc1cccc(C=NCc2ccccc2)c1O	12.6µM*	?	8.91µM*	65.7%	?	-37.0*
O=C(/C=C/c1ccccc1Cl)c1cccnc1	-3.0%	31.6µM*	14.1µM*	20.4%	-6.0%[46.1 µM]	0.0
COc1ccc(C)cc1-n1nnnc1SCC(=O)Nc1cc(C)on1	2.9%	13.4%	2µM*	-3.8%	-9.1%[46.1 µM]	-5.2
N#CCCCN1C(=O)C(=C(C#N)C#N)c2ccccc21	-3.5%	-18.2%	0.794µM*	3.4%	55.9%	-35.2*
Cc1ccc(-c2nnn(CC(=O)N(CC(=O)NC3CCCCC3)c3ccccc3F)n2)o1	·	-5.4%	·	·	·	-1.9
Cc1nc(C)c(CC(=O)N2CCc3c([nH]c4ccccc34)C2c2ccccn2)s1 (configuration not stated)	?	-8.7%	-5.6%	2.5%	18.0%	-5.9
COC(=O)C1CCN(C(=O)[C@H](C)NC(=O)C2CC(=O)N(c3ccc(F)cc3)C2)CC1 (some centres not stated)	·	2.2%	·	·	·	·
O=S(=O)(Nc1ncccn1)c1ccc(NC(=S)Nc2cccc(Cl)c2)cc1	-3.9%	56.2µM*	?	3.3%	9.5%	2.5
SMILES	JMJD2E inh	Sfp PPTase inh	ALDH1A1 inh	GoLoco inh red	NPSR antagonist	Coupling enz
C=CCn1c(-c2ccc(OC)c(OC)c2)cs/c1=N\c1ccccn1	?	17.8µM*	?	-13.5%	-9.8%[46.1 µM]	-1.4
CCCCSc1cnn(-c2ccccc2)c(=O)c1SCCCC	10.3%	-15.7%	6.8%	3.4%	12.6µM*	-4.5
COc1ccc(OCCn2cnc3ccccc32)cc1	·	-4.2%	·	·	·	0.1
COc1ccc(C2=NN(C(=O)c3ccncc3)C(c3ccccc3O)C2)cc1 (configuration not stated)	·	14.1µM*	·	·	·	2.5
CCOc1ncccc1C(=O)Nc1c(C)n(C)n(-c2ccccc2)c1=O	·	-5.0%	·	·	·	1.2
COc1ccc2nc(NC(=O)CN3CCN(C)CC3)sc2c1	-3.9%	-3.0%	?	8.9%	6.2%[46.1 µM]	0.0
O=[N+]([O-])c1cc(NCCO)c(N2CCCCCC2)c2nonc12	·	-0.7%	·	·	·	-0.7
C[C@@]12C(=O)N(CCO)CC(=O)N1[C@H](/C=C/c1ccccc1)[C@@H]1C(=O)N(c3ccccc3)C(=O)[C@@H]12	·	9.8%	·	·	·	0.2
O=C(CCc1cn2ccccc2n1)NC1CCCc2c1cnn2-c1ccccc1F (configuration not stated)	·	15.4%	·	·	·	·
O=c1c(-c2ccco2)[n+]([O-])c2ccccc2n1OCc1ccccn1	-21.8%	-5.6%	10µM*	-10.6%	-13.1%[46.1 µM]	-1.6
CC(CCc1ccccc1)NS(=O)(=O)c1ccccc1 (configuration not stated)	6.7%	1.4%	10µM*	3.0%	4.3%[46.1 µM]	-6.3
O=C1C2=C(C(=O)c3ccccc31)C1O[C@](c3ccsc3)(Cc3ccccc31)O2	·	-3.3%	·	·	·	-16.2
O=C1Nc2ccc(Br)cc2C1(O)c1ccc(F)cc1 (configuration not stated)	·	10.0%	·	·	·	-2.7
CCCOc1cccc(C(=O)NC(=S)Nc2ccccc2)c1	-22.1%	-9.9%	17.8µM*	13.3%	-18.9%	2.4
Nc1scc2c(C(=O)N/N=C/c3ccc(Cl)cc3)nn(-c3ccccc3)c(=O)c12	6.7%	14.1µM*	10µM*	15.3%	-21.6%[46.1 µM]	-47.8*
COc1cc(/C=C2\SC(c3ccc(C)cc3)=NC2=O)ccc1O	-3.6%	22.4µM*	?	87.1%	-19.8%[46.1 µM]	-0.6
Cc1cc(/C=N/NC(=O)C(O)(c2ccccc2)c2ccccc2)c(C)n1-c1cccc(C(=O)O)c1	?	39.8µM*	?	86.4%	-0.9%	-16.7
COc1ccc(-n2c(=S)[nH]c3cc(C(=O)Nc4ccc(C)c(F)c4)ccc3c2=O)c(OC)c1	·	32.5%	·	·	·	0.7
CN1CCc2c(cc(O)c(O)c2Cl)C(c2cccc(Cl)c2)C1 (configuration not stated)	14.1µM*	·	-3.8%	0.8%	-16.8%[46.1 µM]	·
CCOc1ccccc1NC(=O)[C@@H](NC(=O)c1ccccc1F)C(C)C	·	18.2%	·	·	·	-0.2
CC(=O)N1CCN(C(=S)c2ccc([N+](=O)[O-])cc2)CC1	-5.7%	-10.3%	22.4µM*	4.9%	1.1%[46.1 µM]	1.6
O=C(CSc1ccc(C(F)(F)F)cc1[N+](=O)[O-])Nc1ccc2ccccc2c1	-2.4%	5.3%	5.62µM*	3.9%	-32.4%	-0.9
CN(C)Cc1c(O)ccc2c(=O)c(-c3ccc(Cl)cc3)coc12	·	2.6%	·	·	·	-0.4
